Source: the supplement of paper PMC10646978
± gives the standard deviation.

Legend:
Conditions in all cases: modulator concentration 10 µM
[1] = tested on: RAW-Dual (murine macrophage reporter line); assay: NF-kB reporter (SEAP) activity fold change vs agonist alone; higher = enhanced NF-kB activity
Method in brief: (§1)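 Compound reached 10 μM final in each well by pin transfer, onto RAW-Dual murine macrophage reporter cells seeded at 50 000 per well in 384-well plates. After 1 hour at 37 °C, the cells were stimulated overnight with a PRR agonist. SEAP in the supernatant was read with QUANTI-Blue at 620 nm absorbance for NF-κB, and Lucia luciferase was read with QUANTI-Luc luminescence for IRF. Each signal was turned into fold change against the mean agonist-only control on the same plate, and two replicate plates were averaged with propagated errors.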

[2] = tested on: RAW-Dual (murine macrophage reporter line); assay: IRF reporter (Lucia luciferase) activity fold change vs agonist alone; higher = enhanced IRF activity
Method in brief: as §1

[3] = tested on: RAW-Dual (murine macrophage reporter line); assay: viability score (confluency relative to resting cells, overnight) (fraction); higher = more viable, active = viable (0.7 or more)
Method in brief: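 RAW-Dual macrophages in 384-well plates were incubated overnight with compound, final concentration 10 μM. Confluency images from IncuCyte were processed in IncuCyte software into two masks covering all imaged wells. The viability score is each well's confluency relative to resting cells, and a compound met the cutoff when both masks exceeded 70% of resting cells.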

[4] = agonist: CpG ODN 1826 0.5 ug/mL

SMILES | NF-kB reporter [1, 4] | NF-kB reporter ([1]; agonist: LPS 0.1 ug/mL) | NF-kB reporter ([1]; agonist: MPLA […]) | IRF reporter ([2]; agonist: 3'3'-cGAMP 10 ug/mL) | IRF reporter ([2]; agonist: LPS 0.1 ug/mL) | IRF reporter ([2]; agonist: MPLA […]) | viability score [3]
CC12CCC(CC1)C(C)(C)O2 | 1.17 ± 0.28 | 1.05 ± 0.14 | 0.968 ± 0.074 | 0.956 ± 0.033 | 1.21 ± 0.15 | 1.15 ± 0.12 | 0.994 (active)
Cc1ccc(C23CC4CC(CC(CN)(C4)C2)C3)cc1.Cl | 0.827 ± 0.062 | 1.02 ± 0.063 | 1.95 ± 0.14 | 0.741 ± 0.031 | 1.27 ± 0.15 | 1.29 ± 0.13 | 0.46 (inactive)
COc1ccc(C2SCc3cc(C)c(C)cc3CS2)cc1OC | 0.831 ± 0.11 | 0.826 ± 0.069 | 1.1 ± 0.1 | 0.965 ± 0.045 | 1.4 ± 0.087 | 1.64 ± 0.14 | 1.01 (active)
CCC1(C)CC(CCN)(c2ccc(C)cc2)CCO1 (stereo not drawn) | 0.826 ± 0.053 | 1.02 ± 0.08 | 0.992 ± 0.047 | 0.822 ± 0.048 | 0.904 ± 0.06 | 0.843 ± 0.083 | 0.962 (active)
CCN1C(C)=C(C(=O)OC)C(c2ccc([N+](=O)[O-])cc2)C(C(=O)OC)=C1C | 1.17 ± 0.11 | 0.868 ± 0.079 | 0.991 ± 0.049 | 0.981 ± 0.037 | 0.954 ± 0.044 | 0.961 ± 0.1 | 0.994 (active)
O=C(C=Cc1ccc(Cl)c(Cl)c1)c1ccc2ccccc2c1O | 1.09 ± 0.1 | 1.06 ± 0.07 | 0.935 ± 0.085 | 0.96 ± 0.041 | 1.57 ± 0.23 | 1.25 ± 0.077 | 1.01 (active)
O=C(Nc1ccc(-c2cn3ccsc3n2)cc1)C1CCCC1 | 1.14 ± 0.09 | 1.1 ± 0.15 | 1.37 ± 0.13 | 0.69 ± 0.027 | 1.23 ± 0.18 | 1.38 ± 0.23 | 0.962 (active)
CC(C(=O)O)c1ccc(C(=O)c2cccs2)cc1 (stereo not drawn) | 1.17 ± 0.17 | 1.08 ± 0.24 | 0.995 ± 0.065 | 0.97 ± 0.03 | 1.22 ± 0.14 | 1.23 ± 0.14 | 1.01 (active)
C#CC1(O)CCC2C3CCC4=Cc5oncc5CC4(C)C3CCC21C (stereo not drawn) | 1.26 ± 0.31 | 1.27 ± 0.094 | 1.2 ± 0.082 | 0.787 ± 0.046 | 1.35 ± 0.2 | 1.56 ± 0.15 | 0.958 (active)
Cc1c(C(=O)Nc2ccc(N3C[C@@H](C)O[C@@H](C)C3)nc2)cccc1-c1ccc(OC(F)(F)F)cc1 | 1.25 ± 0.17 | 1.13 ± 0.2 | 1.64 ± 0.18 | 0.412 ± 0.024 | 1.13 ± 0.13 | 1.37 ± 0.1 | 0.824 (active)
CCCCCCOc1ccc(N2C(=O)CC(SC(=Nc3ccccc3)Nc3ccccc3)C2=O)cc1 (stereo not drawn) | 0.968 ± 0.08 | 1.07 ± 0.073 | 0.856 ± 0.05 | 0.937 ± 0.036 | 1.45 ± 0.092 | 1.23 ± 0.25 | 0.996 (active)
Cc1cc2nc3sc(=Cc4ccccc4OCc4ccc(Cl)cc4Cl)c(=O)n3c2cc1C | 0.975 ± 0.088 | 1.07 ± 0.069 | 0.962 ± 0.072 | 0.99 ± 0.034 | 1.47 ± 0.18 | 1.14 ± 0.12 | 0.999 (active)
C=CCNC(=O)CN(Cc1ccccc1)S(=O)(=O)c1ccc(OC)c(OC)c1 | 0.684 ± 0.4 | 0.886 ± 0.078 | 0.946 ± 0.089 | 0.916 ± 0.029 | 1.11 ± 0.14 | 1.13 ± 0.17 | 1.04 (active)
CCc1cccc(C)c1NC(=O)C(C)(C)CC | 0.948 ± 0.18 | 0.846 ± 0.12 | 0.911 ± 0.09 | 1.03 ± 0.041 | 0.988 ± 0.097 | 0.975 ± 0.1 | 0.995 (active)
COCCN(CCOC)C(=O)Cc1csc2nc(-c3ccc(F)cc3)cn12 | 1.1 ± 0.27 | 0.966 ± 0.084 | 0.949 ± 0.067 | 0.947 ± 0.064 | 1.09 ± 0.15 | 1.31 ± 0.24 | 0.653 (inactive)
COc1ccc(Cc2nnc(C3CCN(S(C)(=O)=O)CC3)s2)cc1 | 0.978 ± 0.069 | 1.04 ± 0.085 | 0.93 ± 0.12 | 1.06 ± 0.093 | 1.25 ± 0.076 | 1.09 ± 0.13 | 0.994 (active)
CCOc1ccc(NC(=O)N2C3C=CCC2CC3)cc1 (stereo not drawn) | 1.09 ± 0.42 | 0.941 ± 0.055 | 1.04 ± 0.075 | 0.943 ± 0.054 | 0.921 ± 0.13 | 1.1 ± 0.1 | 0.814 (active)
COC(=O)c1ccc(C=NN=C2C(=O)Nc3ccccc32)cc1 | 0.968 ± 0.069 | 1.05 ± 0.09 | 0.995 ± 0.028 | 0.527 ± 0.028 | 1.09 ± 0.053 | 1.13 ± 0.11 | 0.998 (active)
COc1ccc2ncc(S(=O)(=O)c3ccccc3)c(N3CCN(c4ccccc4)CC3)c2c1 | 0.611 ± 0.034 | 0.924 ± 0.068 | 1.14 ± 0.13 | 1.05 ± 0.036 | 1.4 ± 0.16 | 1.13 ± 0.14 | 0.981 (active)
c1ccc(-c2ccc(C(c3ccccc3)n3ccnc3)cc2)cc1 (stereo not drawn) | 0.825 ± 0.097 | 0.893 ± 0.083 | 1.22 ± 0.12 | 0.966 ± 0.044 | 1.31 ± 0.076 | 1.41 ± 0.15 | 1 (active)
CN1CCN(c2ccc3nc(-c4c(N)c5c(F)cccc5[nH]c4=O)[nH]c3c2)CC1 | 0.277 ± 0.1 | 1.19 ± 0.35 | 1.39 ± 0.59 | 0.0238 ± 0.0011 | 0.491 ± 0.07 | 0.197 ± 0.015 | 0.799 (active)
CCC(NC(C)C)C(O)c1ccc(O)c(O)c1 (stereo not drawn) [Prestw-749] | 2.04 ± 0.12 | 1.13 ± 0.092 | 1.34 ± 0.13 | 0.988 ± 0.039 | 0.96 ± 0.051 | 1.08 ± 0.25 | 0.997 (active)
O=C(Nc1ccc(S(=O)(=O)Nc2nccs2)cc1)c1c(F)cccc1F | 0.984 ± 0.1 | 1.02 ± 0.058 | 0.922 ± 0.06 | 0.982 ± 0.026 | 1.52 ± 0.23 | 1.14 ± 0.1 | 1.01 (active)
Cn1nc(CNS(=O)(=O)c2cccc(C(F)(F)F)c2)c2c1CCOC2 | 1.13 ± 0.34 | 1.08 ± 0.061 | 1.02 ± 0.065 | 0.955 ± 0.035 | 1.05 ± 0.13 | 1.12 ± 0.11 | 1 (active)
